# Compound activity (PubChem)
# Shown are actives, neighbours in structure and some others; about 11% of the full set was active somewhere.
# VDR inhibitor: Inhibitors of the vitamin D receptor (VDR): qHTS | Potency, µM, for inactives: max response, negative = inhibition, actives largely listed as inhibitors | Vitamin D3 receptor (Homo sapiens), P11473 | hit rate 0.93% among 400,000 | VDR-SRC2-3 peptide fluorescence polarization, 2 h; further: on the % scale 0 is the no-effect control and ±100 the full control effect
# Target sequence (P11473 whole entry, looked up): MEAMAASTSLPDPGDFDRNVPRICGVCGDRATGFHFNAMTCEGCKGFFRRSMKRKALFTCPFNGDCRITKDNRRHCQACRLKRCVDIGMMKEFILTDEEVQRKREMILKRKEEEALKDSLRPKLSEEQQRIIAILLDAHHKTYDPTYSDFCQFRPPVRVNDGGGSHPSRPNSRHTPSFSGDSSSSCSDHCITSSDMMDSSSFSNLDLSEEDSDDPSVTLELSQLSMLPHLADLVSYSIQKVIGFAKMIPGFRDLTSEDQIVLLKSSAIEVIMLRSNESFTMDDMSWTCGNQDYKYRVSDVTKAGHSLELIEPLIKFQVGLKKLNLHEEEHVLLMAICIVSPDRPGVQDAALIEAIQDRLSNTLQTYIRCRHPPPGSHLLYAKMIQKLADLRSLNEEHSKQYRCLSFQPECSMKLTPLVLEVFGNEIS
#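 Signal is fluorescence polarization, reporting how far test compounds block the interaction of VDR with the SRC2-3 coregulator peptide after a 2 h room-temperature incubation.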
# JMJD2A Tudor: qHTS Assay for Inhibitors of JMJD2A-Tudor Domain. AlphaScreen JMJD2A-Tudor / H3K4me3 peptide binding. Potency, µM (highest dose often 114 µM), for the others: at the top dose activity change, negative = inhibition, hits mostly inhibitors. hit rate 4.4% among 390,000. AID 504339, 2011; further: on the % scale 0 is the no-effect control and ±100 the full control effect; nearly all actives have a fitted effect of over 50% in size
# BAZ2B inh: qHTS Assay for Inhibitors of BAZ2B; Bromodomain adjacent to zinc finger domain protein 2B (Homo sapiens), Q9UIF8; AlphaScreen BAZ2B-H3K14Ac peptide displacement; Potency, µM (highest dose often 114 µM), for the others: at the highest dose activity change, negative = inhibition, actives largely listed as inhibitors; hit rate 4.4% among 360,000; further: on the % scale 0 is the no-effect control and ±100 the full control effect; nearly all actives have a fitted effect of over 60% in size
#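 In this displacement format the biotinylated H3(5-23) peptide acetylated at Lys14 serves as ligand at 50 nM, with BAZ2B at 50 nM in PBS pH 7.4 containing 0.01% Tween-20. Donor and acceptor beads are 10 ug/mL final.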
# HP1b binding inh: HTS for Inhibitors of HP1-beta Chromodomain Interactions with Methylated Histone Tails; AID 540317, 2011; Chromobox protein homolog 1 (Homo sapiens), P83916; hit rate 0.56% among 390,000; Potency, µM (doses to about 114 µM), inactives show at the highest dose activity change, negative = inhibition, most hits filed as inhibitors; AlphaScreen HP1-beta / biotin-H3K9me3 peptide binding; further: nearly all actives have a fitted effect of over 70% in size
#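 AlphaScreen: HP1-beta (50 nM) preformed 30 min with biotin-H3(1-18)K9me3 peptide (50 nM) in PBS pH 7.4, 0.01% Tween-20. Compound added for 30 min at RT, then streptavidin donor/nickel chelate acceptor beads (10 ug/mL) for 30 min.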
# PLK1 PBD inh: qHTS for Inhibitors of PLK1-PDB (polo-like kinase 1 - polo-box domain): Primary Screen | Serine/threonine-protein kinase PLK1 (Homo sapiens), P53350 | Plk1 PBD binding of FITC phosphopeptide, fluorescence polarization | Potency, µM, for inactives: max response, negative = inhibition, hits mostly inhibitors | hit rate 2.8% among 360,000 | AID 720504, 2013; further: series mostly up to about 57 µM; on the % scale 0 is the no-effect control and ±100 the full control effect; nearly all actives have a fitted effect of over 65% in size
# G9a block: qHTS Assay for Inhibitors of Histone Lysine Methyltransferase G9a; hit rate 8.8% among 350,000; G9a H3K9 monomethylation, AlphaScreen, 2 h; Potency, µM (doses to about 102 µM), for the others: at the top dose activity, negative = inhibition, most hits filed as inhibitors; Histone-lysine N-methyltransferase EHMT2 (Homo sapiens), Q96KQ7; further: on the % scale 0 is the no-effect control and ±100 the full control effect; nearly all actives have a fitted effect of over 75% in size
#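 Quantitative HTS format: methyltransferase activity on a biotin-tagged H3K9 peptide is measured by AlphaScreen, using a rabbit anti-monomethyl-H3K9 antibody with streptavidin donor and anti-IgG acceptor beads. Final levels are 20 nM enzyme, 500 nM peptide, 20 uM SAM; 2 h RT.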
# VDR confirm: qHTS for Inhibitors of the vitamin D receptor (VDR): Hit Validation in Primary Screen | VDR-coactivator inhibition assay, qHTS confirmation | hit rate 89% among 840 | shares compounds with VDR inhibitor | Potency, µM, hits mostly inhibitors | AID 602199, 2012
# VDR FP: qHTS for Inhibitors of the vitamin D receptor (VDR): Hit Validation using a Fluorescein Assay | Potency, µM (top dose mostly 57.1 µM), without a hit: at the top dose activity change, negative = inhibition, most hits filed as inhibitors | shares compounds with VDR inhibitor | VDR-coactivator binding, fluorescein fluorescence polarization | hit rate 48% among 840
# VDR bla: qHTS for Inhibitors of the vitamin D receptor (VDR): Hit Validation using a Beta-Lactamase Assay | VDR beta-lactamase reporter cells, FRET ratio; cells co-treated with VDR agonist LG190178 | shares compounds with VDR inhibitor | AID 602202, 2012 | hit rate 23% among 840 | Potency, µM (top dose mostly 46.1 µM), for inactives: at the highest dose activity change, negative = inhibition, hits mostly inhibitors; further: on the % scale 0 is the no-effect control and ±100 the full control effect
# VDR cytotox: qHTS for Inhibitors of the vitamin D receptor (VDR): Hit Validation using a Cytotoxicity Assay | Potency, µM (highest dose often 48.3 µM), without a hit: top-dose activity change, negative = cytotoxicity, most hits filed as cytotoxic | shares compounds with VDR inhibitor | cytotoxicity counter-screen, cell viability, qHTS | AID 602204, 2012 | hit rate 18% among 840;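 further: plate controls were DMSO for no effect and high-concentration cycloheximide for full effect; nearly all actives have a fitted effect of over 75% in size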
# TbPYK inh: qHTS of Trypanosoma Brucei Inhibitors: Confirmatory Assay for Cherry-picked Compounds. shares compounds with PLK1 PBD inh. recombinant TbPYK, Kinase-Glo ATP luminescence. Potency, µM (titrated, usually from 76.9 µM), without a hit: at the top dose activity change, negative = inhibition, actives largely listed as inhibitors. hit rate 67% among 890. AID 720569, 2013; further: on the % scale 0 is the no-effect control and ±100 the full control effect; nearly all actives have a fitted effect of over 70% in size
# TbPYK ADP-Glo: qHTS of Trypanosoma Brucei Inhibitors: Orthogonal Assay for Cherry-picked Compounds; shares compounds with PLK1 PBD inh; recombinant TbPYK, ADP-Glo luminescence, 60 min; Potency, µM (highest dose often 76.9 µM), inactives show top-dose activity change, negative = inhibition, usual class: inhibitors; hit rate 62% among 890; further: on the % scale 0 is the no-effect control and ±100 the full control effect; nearly all actives have a fitted effect of over 75% in size
# * hit, by the source's call; ? = inconclusive; . = no result shown; [ ] = dose if it differs, or a comment. The call rests on the fitted dose curve; in most records, active means well fitted curve in the direction sought with a large enough effect; inconclusive means small, poorly fitted or top-dose-only effect, or another doubt; inactive means no such curve, though single readings can be large; an effect the other way counts as inactive or inconclusive. Potency means the concentration at half of the fitted maximal effect.
SMILES,VDR inhibitor,JMJD2A Tudor,BAZ2B inh,HP1b binding inh,PLK1 PBD inh,G9a block,VDR confirm,VDR FP,VDR bla,VDR cytotox,TbPYK inh,TbPYK ADP-Glo
CN(C)c1ccc(C=C2C(=O)NC(=S)NC2=O)cc1[N+](=O)[O-],22µM*,35µM*,?,?,3.8µM*,7.1µM*,13*,10µM*,28%,-8%,4.5µM*,14µM*
CN1C2CCC1CC(C(=O)OC(CO)c1ccccc1)C2 (centres undefined),-1%,.,.,.,.,.,.,.,.,.,.,.
O=C1NC(=S)NC(=O)C1=Cc1ccc(Br)s1,22µM*,28µM*,56µM*,?,2.1µM*,.,4.2*,?,?,?,10µM*,16µM*
O=C1NC(=O)C(=Cc2ccc(-c3cc(Cl)ccc3[N+](=O)[O-])o2)C(=O)N1,79µM*,25µM*,45µM*,?,1.5µM*,4µM*,3.4*,25%,?,?,7.1µM*,1.1µM*
O=C(O)CCn1cc(C=C2C(=O)NC(=S)NC2=O)c(-c2cccc(Cl)c2)n1,25µM*,50µM*,?,3%,4.7µM*,2.5µM*,11*,?,14%,1%,7.1µM*,?
CN1C(=O)C(=Cc2ccc(N(C)C)c([N+](=O)[O-])c2)C(=O)N(C)C1=O,.,.,14%,.,.,117%[59 µM],.,.,.,.,.,.
Cc1ccc(-n2c(/C=C/c3cc(Br)cs3)nc3ccccc3c2=O)cc1,0%,2%,3%,36%,.,-3%[59 µM],.,.,.,.,.,.
NS(=O)(=O)c1ccc(-c2ccc(C=C3C(=O)NC(=O)NC3=O)o2)cc1,45µM*,?,-34%,12%,2.7µM*,10µM*,?,?,6%,-9%,1.8µM*,6.3µM*
